Measurements from PubChem BioAssay AID493170 (National Center for Advancing Translational Sciences (NCATS), 2011).
Inconclusive results are not listed. Active and inactive are the calls of the source. Calls come from the whole dose curve; as a rule, active = well fitted inhibition curve with a large enough effect; inconclusive = small, poorly fitted or top-dose-only effect, or effect the other way; inactive = flat fitted curve, though single readings scatter.
% is set by controls: 0 for no effect and ±100 for the full control effect; potency is the fitted concentration of half-maximal effect.
Note: nearly all actives have a fitted effect of over 50% in size.

These compounds were tested against Ubiquitin carboxyl-terminal hydrolase 2 (Homo sapiens) (UniProt O75604) (assay: Ub-rhodamine 110 based assay for inhibitors Ubiquitin-specific Protease USP2a). Details: USP2a Ub-rhodamine110 cleavage, fluorescence; series mostly up to 38.3 µM; activity change, negative = inhibition: at the top concentration.
Chain of Ubiquitin carboxyl-terminal hydrolase 2 (Homo sapiens) (O75604 whole entry, looked up): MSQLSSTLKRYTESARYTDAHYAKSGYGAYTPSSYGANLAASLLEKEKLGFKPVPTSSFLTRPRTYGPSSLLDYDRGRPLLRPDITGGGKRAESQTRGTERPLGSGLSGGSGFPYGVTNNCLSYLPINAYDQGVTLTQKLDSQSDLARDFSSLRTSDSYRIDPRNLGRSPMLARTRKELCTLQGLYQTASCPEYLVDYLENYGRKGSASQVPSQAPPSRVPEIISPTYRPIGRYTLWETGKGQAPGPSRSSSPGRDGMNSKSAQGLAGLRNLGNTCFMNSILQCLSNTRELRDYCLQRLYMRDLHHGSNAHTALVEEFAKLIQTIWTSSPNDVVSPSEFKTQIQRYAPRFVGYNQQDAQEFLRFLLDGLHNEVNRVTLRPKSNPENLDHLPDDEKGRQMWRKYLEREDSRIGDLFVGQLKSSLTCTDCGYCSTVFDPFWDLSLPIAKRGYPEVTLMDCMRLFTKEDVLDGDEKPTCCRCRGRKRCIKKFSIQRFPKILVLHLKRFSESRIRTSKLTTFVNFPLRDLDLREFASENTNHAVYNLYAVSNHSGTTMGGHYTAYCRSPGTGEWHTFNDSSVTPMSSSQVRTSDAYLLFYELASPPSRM
Method in brief: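 Kinetic fluorescence (485/531 nm) read each minute over 7 min after adding Ub-Rhod110 (150 nM final) to USP2a (5 nM final). The enzyme had 30 min RT exposure to compounds beforehand in Tris pH 8.0 buffer with CaCl2, CHAPS and beta-ME.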
For `CC(=O)c1ccc2c(c1)C1C=CCC1C(C(=O)O)N2` (stereo unspecified), the Potency was 10 µM (active).
With `O=C(CNC(=O)C1CCCCC1)NC1=NCCS1` the “activity change, negative = inhibition” value was -7.26% (inactive).
In the case of `CN1CCN(CCCCOc2ccc(F)cc2)CC1`, the “activity change, negative = inhibition” value is reported as -2.66% (inactive).
With `Cc1ccc(S(=O)(=O)N2[C@@H](c3ccc(C(C)(C)C)cc3)C(C(=O)O)=CC[C@H]2c2ccc(Cl)c(Cl)c2)cc1` the Potency was 10 µM (active).
For `O=C1NC[C@@H](c2ccccc2)OC(=O)[C@@H](Cc2ccc(F)cc2)CC/C=C/C[C@@H]1CC(=O)N(CCO)Cc1ccccc1`, the “activity change, negative = inhibition” value was -19.6% (inactive).
In the case of `CCOc1ccc(CCn2c(-c3ccco3)nc3ccccc3c2=O)cc1OCC`, the “activity change, negative = inhibition” value is reported as -9.5% (inactive).
`Oc1ccccc1/C=N/Nc1ncc(Br)cn1` was tested, and the “activity change, negative = inhibition” value was 1.75% (inactive).
`CCCCC(OC(=O)c1cc2occc2n1C)C(=O)NCC1CCCO1` (stereo unspecified) was tested, and the “activity change, negative = inhibition” value was -5.56% (inactive).
`Cc1ccc(C2=[N+]([O-])C(C)N(O)C2(C)C)o1` (stereo unspecified) was tested, and the “activity change, negative = inhibition” value was -1.97% (inactive).
For `O=C(NCc1ccccc1)C1CCC1`, the “activity change, negative = inhibition” value was -0.863% (inactive).
For `O=C(c1cc(-c2ccco2)on1)N1CCc2ccccc2C1`, the Potency was 10 µM (active).
With `O=C(O)c1cccc(-n2cccc2/C=C2/NC(=O)N(c3ccc(Cl)cc3)C2=O)c1` the Potency was 4.47 µM (active).
For `CCOC(=O)c1c(NC(C)=O)sc2c1CCCNC2=O`, the “activity change, negative = inhibition” value was -1.65% (inactive).
`Cc1cc(C)c(NC(=O)C[N+](C)(C)CC(O)COc2cccc3ccccc23)c(C)c1` (stereo unspecified) was tested, and the “activity change, negative = inhibition” value was -7.77% (inactive).
With `COc1ccc(S(=O)(=O)N2CCCC2C(=O)NCc2cccs2)cc1` (stereo unspecified) the “activity change, negative = inhibition” value was -3.06% (inactive).
With `Cc1c(NC(=O)C2CCCN(S(=O)(=O)c3cnc[nH]3)C2)c(=O)n(-c2ccccc2)n1C` (stereo unspecified) the “activity change, negative = inhibition” value was -9.5% (inactive).
`NC(=O)C[C@@H]1N[C@]2(C(=O)Nc3ccccc32)[C@@H]2C(=O)N(c3cc(C(F)(F)F)ccc3Cl)C(=O)[C@H]12` was tested, and the “activity change, negative = inhibition” value was -1.09% (inactive).
For `CCCCc1ccc(/C=C2/C(=O)ON=C2c2ccccc2)s1`, the “activity change, negative = inhibition” value was -9.15% (inactive).
`c1ccc(CN2CCN(CCOCCOc3cccc4ccccc34)CC2)cc1` was tested, and the “activity change, negative = inhibition” value was -6.82% (inactive).
With `CC1(C)CC(=O)C2=C(C1)NCN(CCCN1CCOCC1)C2` the “activity change, negative = inhibition” value was 1.43% (inactive).
In the case of `C=CC[C@@H](CC(=O)N(CCO)Cc1ccccc1)C(=O)NCCOC(=O)[C@H](CC=C)CC(=O)OC(C)(C)C`, the “activity change, negative = inhibition” value is reported as 2.02% (inactive).
